About 10,000 (2.8%) of roughly 360,000 compounds were called active. Inconclusive results (about 4%) are left out. Calls come from the whole dose curve; as a rule, active = well fitted inhibition curve with a large enough effect; inconclusive = small, poorly fitted or top-dose-only effect; inactive = flat fitted curve, though single readings scatter. Only a selection was taken, and actives are over-represented in it overall.
target: Serine/threonine-protein kinase PLK1 (Homo sapiens) (UniProt P53350); assay: qHTS for Inhibitors of PLK1-PDB (polo-like kinase 1 - polo-box domain): Primary Screen; settings: Plk1 PBD binding of FITC phosphopeptide, fluorescence polarization; note: nearly all actives have a fitted effect of over 65% in size; for max response, negative = inhibition: series mostly up to about 57 µM
Sequence (P53350 whole entry, looked up, the tested form may be a part): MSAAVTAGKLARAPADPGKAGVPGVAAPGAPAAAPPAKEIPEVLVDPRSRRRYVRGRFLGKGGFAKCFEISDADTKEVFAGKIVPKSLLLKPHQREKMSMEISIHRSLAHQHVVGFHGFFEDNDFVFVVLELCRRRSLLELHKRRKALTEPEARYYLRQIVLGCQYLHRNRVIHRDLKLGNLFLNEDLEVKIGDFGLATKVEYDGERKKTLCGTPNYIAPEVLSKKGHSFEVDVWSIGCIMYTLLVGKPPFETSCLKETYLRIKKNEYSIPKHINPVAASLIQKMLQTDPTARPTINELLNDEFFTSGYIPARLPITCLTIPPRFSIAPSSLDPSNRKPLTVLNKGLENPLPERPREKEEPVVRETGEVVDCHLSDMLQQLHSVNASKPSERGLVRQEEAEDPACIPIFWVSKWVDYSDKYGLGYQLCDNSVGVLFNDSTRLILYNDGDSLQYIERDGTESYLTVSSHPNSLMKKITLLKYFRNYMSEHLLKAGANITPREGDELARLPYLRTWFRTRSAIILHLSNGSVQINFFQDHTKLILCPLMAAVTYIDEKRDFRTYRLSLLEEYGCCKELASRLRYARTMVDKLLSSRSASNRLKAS
% is set by controls: 0 for no effect and ±100 for the full control effect; potency is the fitted concentration of half-maximal effect.

Row | SMILES | max response, negative = inhibition | Potency
1 | COc1cc(C2/C(=C(\O)c3ccc4c(c3)CC(C)O4)C(=O)C(=O)N2Cc2ccco2)ccc1O (stereo not drawn) | -6.21% (inactive) | 
2 | CC1CC(C)CN(C(=O)C2CC(=O)N(c3ccc(F)cc3)C2)C1 (stereo not drawn) | -7.49% (inactive) | 
3 | O=C(Oc1ccc([N+](=O)[O-])cc1)c1ccc2ccccc2n1 | -21.6% (inactive) | 
4 | O=C(c1ccc[nH]c1=S)N1CCN(S(=O)(=O)c2ccc(Br)cc2Cl)CC1 |  | 26.7 µM (active)
5 | COc1cccc(-n2c(=S)sc3c(=O)n(-c4ccccc4OC)c(SCC4OCCO4)nc32)c1 | 4.69% (inactive) | 
6 | Cc1ccc(C(=O)NCCc2nnc(SCC(=O)Nc3cccc(C(=O)O)c3)n2C)cc1 | 1.64% (inactive) | 
7 | Cc1nn(C)cc1N1C(=O)c2cccc3c(N)ccc(c23)C1=O |  | 2.38 µM (active)
8 | O=C(C[C@H]1CC[C@@H](NC(=O)c2ccncc2)[C@@H](CO)O1)NCC1CC1 | -5.23% (inactive) | 
9 | Brc1ccc(-c2nn[nH]n2)cc1 |  | 23.8 µM (active)
10 | COc1ccc(C2/C(=C(/O)c3ccccc3)C(=O)C(=O)N2C)c(OC)c1 (stereo not drawn) | 0.389% (inactive) | 
11 | O=C(C1CCN(S(=O)(=O)c2cnc[nH]2)CC1)N1CCN(Cc2ccc3c(c2)OCO3)CC1 |  | 2.99 µM (active)
12 | Nc1ccc2nc3c(=O)[nH]c(=S)[nH]c3nc2c1 |  | 2.67 µM (active)
13 | Cc1ccc(C(=O)NCC(=O)NC2CC2)cc1 | -13.7% (inactive) | 
14 | COc1cccc(CC(=O)OCC(=O)NCc2ccc3c(c2)OCO3)c1 | -5.11% (inactive) | 
15 | Cc1cccc(-n2c(N)c(C(=O)N3CCN(C)CC3)sc2=S)c1 |  | 1.89 µM (active)
16 | COc1ccc(Cl)cc1-c1cc(C(=O)Nc2cc(OC)c(OC)c(OC)c2)[nH]n1 | -0.229% (inactive) | 
17 | O=S(=O)(NC1CC1)c1ccc(Cl)cc1 | -11.6% (inactive) | 
18 | CCCCCCNC(=O)O[C@]12C[C@@H](C(=O)OC)[C@@H](C(=O)OC)C[C@@]1(O)CN(S(=O)(=O)c1ccc(C)cc1)C2 | -1.62% (inactive) | 
19 | O=C(Nc1ccc2c(c1)[C@@H]1C[C@@H](CC(=O)N3CCCCC3)O[C@@H](CO)[C@@H]1O2)NC1CCCCC1 | 2.32% (inactive) | 
20 | CC(=O)N(C1=C(Cl)C(=O)c2ccccc2C1=O)c1ccc(C(=O)O)cc1 |  | 2.99 µM (active)
21 | CC1CCN(c2oc(-c3ccccc3F)nc2C#N)CC1 | 1.03% (inactive) | 
22 | COc1ccc2nc(N3C(=O)C(O)=C(C(=O)c4ccco4)C3c3ccco3)sc2c1 (stereo not drawn) | -16.7% (inactive) | 

Row | SMILES | max response, negative = inhibition | Potency
23 | CCN1C(=O)C(CC(=O)Nc2cc(C)ccc2C)SC1=Nc1ccc(S(N)(=O)=O)cc1 (stereo not drawn) | -2.89% (inactive) | 
24 | COc1cc(C(=S)NCc2ccccc2)cc(Br)c1O |  | 4.23 µM (active)
25 | COc1ccc(Nc2cc(=O)oc3ccccc23)cc1 | -6.94% (inactive) | 
26 | CN(C)CCCOc1ccc(-c2ccc3nccn3c2)cn1 | -0.941% (inactive) | 
27 | Clc1ccc2c(c1)C1=C(C(c3ccncc3)O2)C(c2ccc(Br)cc2)n2ncnc2N1 (stereo not drawn) | -0.898% (inactive) | 
28 | Nc1ccc2nn(-c3ccc(Cl)cc3)nc2c1 | -7.93% (inactive) | 
29 | CN1OC[C@@H]2CN(C(=O)C(C)(C)C)[C@H](c3ccc(-n4ccnc4)cc3)C[C@@H]21 | -0.5% (inactive) | 
30 | O=C(CNC(=O)c1ccccc1)Oc1ccc([N+](=O)[O-])cc1 |  | 5.32 µM (active)
31 | O=C1Nc2ccccc2NC(c2ccc3c(c2)OCO3)=C1N(Cc1ccc(F)cc1)C(=O)c1ccco1 | -4.45% (inactive) | 
32 | COc1ccc(CN2CCC(C)(Oc3cccc(F)c3)C2)c2ccccc12 (stereo not drawn) | -19.3% (inactive) | 
33 | c1nc(COc2nsnc2N2CCOCC2)cs1 | -14.8% (inactive) | 
34 | CCOc1ccccc1NC(=O)c1cc(S(=O)(=O)N2CCC3(CC2)OCCO3)ccc1F | -1.47% (inactive) | 
35 | CCc1nc2ccc(C(=O)N(C)Cc3ccco3)cn2c1N(C)C(=O)Cc1ccccc1 | -2.7% (inactive) | 
36 | Cc1c(NC(=O)c2coc(=O)c(Br)c2)c(=O)n(-c2ccccc2)n1C | -12.4% (inactive) | 
37 | CC(=O)c1ccccc1NC(=O)C1CC(=O)N(c2ccc3c(c2)OCCO3)C1 (stereo not drawn) | 7.84% (inactive) | 
38 | CCOc1ccc(Cn2c(SCCCCC#N)nc3c2c(=O)n(C)c(=O)n3C)cc1OCC |  | 18.9 µM (active)
39 | COCCn1c(SCC(=O)Nc2nc(C)cs2)nnc1C(C)C | -12.4% (inactive) | 
40 | CN1CCN(c2ccc(NC(=O)c3ccc4c(c3)[nH]c(=O)n4Cc3ccc(F)cc3)cc2)CC1 | -2.57% (inactive) | 
41 | O=C(O)C1CCCN1c1nc(Cl)ccc1[N+](=O)[O-] (stereo not drawn) | -5.29% (inactive) | 
42 | CN(Cc1c(F)cccc1Cl)C(=O)COC(=O)Cn1cnc2ccccc2c1=O | -0.103% (inactive) | 
43 | CCn1cc(C(=O)N2CCN(C3CCCCC3)CC2)c2cc(OC)c(OC)cc2c1=O |  | 10.6 µM (active)
44 | COC(=O)[C@]12CCCCC=C1N(Cc1cccc3ccccc13)C(=O)[C@H](CC(=O)N1CCOCC1)C2 | -13.4% (inactive) | 

Row | SMILES | max response, negative = inhibition | Potency
45 | COCCNC(=O)C1(C)CCCN(Cc2cccc(F)c2)C1 (stereo not drawn) | -4.61% (inactive) | 
46 | N#Cc1c(-c2cccs2)nc(SCC(=O)c2ccc(Br)cc2)[nH]c1=O |  | 26.7 µM (active)
47 | CN(C)CCOc1cccc(Br)c1 | -4.17% (inactive) | 
48 | Cc1sc(NC(=O)C2=COCCO2)c(C#N)c1C |  | 11.9 µM (active)
49 | CCn1c(SCC(=O)N/N=C/c2ccncc2)nc2ccccc21 | -2.87% (inactive) | 
50 | O=C(OCc1ccccc1)N1CCC2CC1c1ccc(-c3ccc4c(c3)OCO4)cc12 (stereo not drawn) | 2.15% (inactive) | 
51 | CN1C(=O)/C(=N/OC(=O)c2ccccc2Br)c2ccccc21 |  | 23.8 µM (active)
52 | O=C(/C=C/[C@H]1O[C@@H](n2cnc3c(NC(=O)c4ccccc4)ncnc32)[C@H](O)[C@@H]1O)NCc1ccccc1 | -4.8% (inactive) | 
53 | COc1cc(C(=O)N2CCOC23CCN(Cc2ccccc2)CC3)cc(OC)c1OC | 1.8% (inactive) | 
54 | CC1CN(C(=O)c2cccc(NS(=O)(=O)c3ccc(Br)cc3)c2)CC(C)O1 (stereo not drawn) | -2.62% (inactive) | 
55 | COc1ccc(C2CC(c3ccccc3)=NN2C(=O)COC(=O)COc2ccccc2)cc1 (stereo not drawn) | -2.07% (inactive) | 
56 | CC1(C(=O)NCc2ccc3c(c2)OCO3)CCN1C(=O)Cc1cccs1 (stereo not drawn) | 10.1% (inactive) | 
57 | O=C(N/N=C/c1ccc(Cl)cc1)c1nc2ccc([N+](=O)[O-])cc2c(=O)[nH]1 |  | 18.9 µM (active)
58 | C=CCn1c(=S)[nH]c2scc(-c3ccco3)c2c1=O |  | 26.7 µM (active)
59 | CC1=NOC(=O)/C1=C\c1ccccc1 |  | 16.8 µM (active)
60 | C[C@H]1CN([C@@H](C)CO)C(=O)CCCn2nncc2CO[C@@H]1CN(C)S(=O)(=O)c1cccc(C#N)c1 | -7.11% (inactive) | 
61 | CC(=O)Nc1cccc(-c2ccnc3c2CC(C)(C(=O)NCc2ccco2)O3)c1 (stereo not drawn) | -8.18% (inactive) | 
62 | C#CCNC(=O)C[C@@H]1C[C@@]2(C(=O)OCC)CCCC=C2N(Cc2ccco2)C1=O | -6.05% (inactive) | 
63 | CCOC(=O)c1c(Cc2ccc(Cl)cc2)c[nH]c1C | -3.47% (inactive) | 
64 | CC(c1ccco1)N(C(=O)Nc1ccccc1)C1CCCCC1 (stereo not drawn) | -2.64% (inactive) | 
65 | COC(=O)C(NS(=O)(=O)c1ccc(F)cc1)c1ccccc1 (stereo not drawn) | -18.8% (inactive) | 
66 | C[C@H]1CN([C@@H](C)CO)C(=O)c2cc(-c3ccccc3F)cnc2O[C@H]1CN(C)C(=O)C1CCOCC1 | -20.8% (inactive) | 

Row | SMILES | max response, negative = inhibition | Potency
67 | Cc1ccc(-n2nc3c(=O)n(C(C)C(=O)NCc4ccc5c(c4)OCO5)nc(C)c3c2C)cc1 (stereo not drawn) | -18.3% (inactive) | 
68 | CCOc1ncccc1C(=O)Nc1ccc(S(=O)(=O)Nc2nc(C)cc(C)n2)cc1 | 0.589% (inactive) | 
69 | C=CCn1cnc2scc(-c3ccccc3)c2c1=O | -4% (inactive) | 
70 | CSc1ncnc2c1ncn2CCCNCC1CCCCC1 | 2.12% (inactive) | 
71 | O=C(Nc1ccccc1)C1CCN(C(=O)c2ccc(Br)cc2)CC1 | 1.93% (inactive) | 
72 | COc1ccc(OC)c(C(O)c2ncc(-c3cccc(C(F)(F)F)c3)[nH]2)c1 (stereo not drawn) | 6.6% (inactive) | 
73 | O=C(CCN1CCN(c2ccccc2)CC1)NNC(=S)Nc1ccccc1 | 2.64% (inactive) | 
74 | CC(C)Oc1ccc(CN2CCC2(C)C(=O)NCc2ccc(C(F)(F)F)cc2)cc1 (stereo not drawn) | 6.37% (inactive) | 
75 | OCCNc1nc(Nc2ccc(Cl)c(Cl)c2)nc2ccccc12 | -0.568% (inactive) | 
76 | CCNC(=O)C1(C)CCN(Cc2ccc(C(=O)OCC)o2)C1 (stereo not drawn) | 3.81% (inactive) | 
77 | CCCC(=O)N1CCC1(C)C(=O)Nc1ccc(-n2cncn2)cc1 (stereo not drawn) | -11.3% (inactive) | 
78 | COc1ccc(Cl)cc1NC(=O)CCS(=O)(=O)c1ccc(Br)cc1 |  | 15 µM (active)
79 | O=C(CSc1nnc(-c2ccccn2)n1-c1ccccc1)Nc1ccc2c(c1)OCO2 | -6.44% (inactive) | 
80 | O=C(C[C@H]1C[C@@H]2c3cc(NC(=O)C4CCC4)ccc3O[C@@H]2[C@H](CO)O1)NC1CCCCC1 | -5.12% (inactive) | 
81 | O=C(/C=C/[C@H]1O[C@@H](n2ccc(=O)[nH]c2=O)[C@H](O)[C@@H]1O)NCc1ccccn1 | 0.76% (inactive) | 
82 | CC(C)CN1CCC1(C)C(=O)Nc1ccc(OC(F)F)cc1 (stereo not drawn) | -0.833% (inactive) | 
83 | O=C(NCc1cccnc1)Nc1ccccc1F | -0.233% (inactive) | 
84 | CCCS(=O)(=O)NC(=O)C1(C)CCCN(C(=O)c2ccnc(Cl)c2)C1 (stereo not drawn) | 3.92% (inactive) | 
85 | COc1ccc(N2CCN(C(=O)Cn3cnc4sc(C)c(S(=O)(=O)N5CCOCC5)c4c3=O)CC2)cc1 | -11.3% (inactive) | 
86 | COc1ccc(NS(=O)(=O)c2ccc(Oc3c(C#N)cccc3C#N)cc2)cc1 | -0.548% (inactive) | 
87 | COc1ccc(OC)c(-n2c(=S)[nH]c3cc(C(=O)N4CCCCC4)ccc3c2=O)c1 | 2.08% (inactive) | 
88 | N#Cc1c(C(F)(F)F)cc(-c2ccccc2)nc1SCC(=O)N1CCOCC1 | -6.59% (inactive) | 

Reference: PubChem BioAssay AID720504 (National Center for Advancing Translational Sciences (NCATS), 2013)
